From paper PMC5836133, “The intracellular immune receptor Rx1 regulates the DNA-binding activity of a Golden2-like transcription factor”
The full ranking holds about 16,000 sequences; the median of “e-score” is about -0.044, and the highest 2% start at about 0.38. Only a selection was taken, and the highest values are over-represented in it overall.

Molecular target: T1, GST-NbGlk1(82-244) (Nicotiana benthamiana)
T1 chain: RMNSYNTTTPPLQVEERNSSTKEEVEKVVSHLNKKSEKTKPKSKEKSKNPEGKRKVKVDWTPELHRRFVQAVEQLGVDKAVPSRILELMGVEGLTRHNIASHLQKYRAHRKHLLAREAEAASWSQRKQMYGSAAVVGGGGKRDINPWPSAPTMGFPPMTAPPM
Test: protein-binding microarray; NbGlk1 is a Golden2-like transcription factor of Nicotiana benthamiana; high values mean tight binding
Conditions: protein: recombinant; tags: GST (pTH6838); dsDNA, one strand shown

Sequence | binding signal [E-score]
ACCGCAAT | 0.302 ± 0.00387
AGACAGAT | 0.222 ± 0.0932
AGATTCCC | 0.493 ± 0.00512
AATCCTGT | 0.371 ± 0.0247
CAATCTCA | 0.329 ± 0.0291
AATCCGGT | 0.393 ± 0.0261
ATTTTCGG | 0.237 ± 0.0617
AATCCGTA | 0.337 ± 0.0439
ATTACTTA | 0.22 ± 0.00767
AGAGAATC | 0.4789 ± 0.00191
ACAAATAT | 0.313 ± 0.0317
AAATATCA | 0.367 ± 0.0296
CAATTCCC | 0.217 ± 0.0511
ATATCACA | 0.369 ± 0.031
ATCTAAAA | 0.244 ± 0.06
ATTCTTCA | 0.324 ± 0.0737
AGTATCTC | 0.235 ± 0.067
AAATCGAA | 0.329 ± 0.0505
CACGAATC | 0.332 ± 0.0173
AGATACGA | 0.332 ± 0.0469
ACGGATTA | 0.312 ± 0.00583
AACGCAAT | 0.344 ± 0.0179
ATATTCCG | 0.36 ± 0.00732

Sequence | binding signal [E-score]
ATTCCTAG | 0.202 ± 0.0268
ACCGAATC | 0.363 ± 0.0171
AGATTTAA | 0.269 ± 0.0136
ATTTCATG | 0.332 ± 0.0188
AATATTAG | 0.209 ± 0.0412
ACTAAGAT | 0.231 ± 0.0287
AAGAATAT | 0.331 ± 0.00702
AAATATCG | 0.375 ± 0.0121
AATCTAGG | 0.4332 ± 0.00364
ATCCCAGA | 0.276 ± 0.00637
AATCCCAA | 0.367 ± 0.00919
ATCCTCAG | 0.231 ± 0.0659
AAAATATG | 0.218 ± 0.038
AATATTCT | 0.313 ± 0.0605
AAGATCCC | 0.333 ± 0.0797
ATCGGAGA | 0.249 ± 0.0227
AATCCTCA | 0.376 ± 0.0245
ACGAAATA | 0.246 ± 0.0511
AGATTCTC | 0.4901 ± 0.00333
CAAGATTG | 0.308 ± 0.0144
ATCCCCGG | 0.256 ± 0.0142
AATCAAAA | 0.296 ± 0.0471
AGGATCTA | 0.314 ± 0.04

Sequence | binding signal [E-score]
ATTGCGAG | 0.24 ± 0.0521
AGATTTAC | 0.349 ± 0.00929
ATCGCACC | 0.247 ± 0.126
AATCCAAA | 0.4128 ± 0.00044
AGATCCGA | 0.307 ± 0.0187
AAATCTGC | 0.4558 ± 0.00312
ATCACAGA | 0.217 ± 0.141
ACTGTAAA | 0.2014 ± 0.00123
CAAATCTC | 0.426 ± 0.0426
ATTACCAC | 0.255 ± 0.0899
AGATCGCA | 0.396 ± 0.016
ATTCTGTC | 0.335 ± 0.0209
AATCCGTC | 0.39 ± 0.0333
ATCCTGAG | 0.23 ± 0.00887
ATTCTCGC | 0.232 ± 0.00302
ATCTTGAC | 0.272 ± 0.0538
ATCCGGAT | 0.422 ± 0.0228
CAAGATCC | 0.33 ± 0.0132
AGATCGCG | 0.464 ± 0.00467
ATATCAAG | 0.298
ACAAATCA | 0.262 ± 0.0406
AATCCATA | 0.3787 ± 0.000904
AGATCTGC | 0.411 ± 0.029

Sequence | binding signal [E-score]
ATATTCGC | 0.321 ± 0.0229
AATATCCC | 0.339 ± 0.0252
AGAATTTA | 0.222 ± 0.00311
AAGATACT | 0.2834 ± 0.00149
AATTCTCT | 0.225 ± 0.0473
ATTTCACC | 0.214 ± 0.151
AACCGGAT | 0.233 ± 0.0852
ATCCAGCC | 0.215 ± 0.0455
AATCGCGC | 0.311 ± 0.0585
ATCTTAGC | 0.246 ± 0.0788
ATACGCAA | 0.311 ± 0.105
AATCAAAC | 0.25 ± 0.0482
AATCGCAC | 0.296 ± 0.0196
AGATACTG | 0.33 ± 0.00398
ATCTCAAT | 0.245 ± 0.0732
ATAAGATA | 0.301 ± 0.0184
CAAATATA | 0.245 ± 0.00998
AGGATTGC | 0.45 ± 0.0104
ATTACGGC | 0.278 ± 0.0482
ATCTATGG | 0.205 ± 0.011
ATTCCCTA | 0.3669 ± 0.00312
ATAATCTC | 0.346 ± 0.064
ATATGAGA | 0.231 ± 0.0943

Sequence | binding signal [E-score]
AAGGGATT | 0.3179 ± 0.00237
AAATCCCC | 0.368 ± 0.0151
AAAAAATC | 0.439 ± 0.0166
ATCTTAAA | 0.272 ± 0.0208
AGAAATAT | 0.3621 ± 0.00196
AATCGTTG | 0.203 ± 0.0845
ATAGAGAT | 0.276 ± 0.0241
AGAGAATA | 0.243 ± 0.0561
ACGAATCA | 0.247 ± 0.0177
ATTGCACC | 0.222 ± 0.00533
AGACAATC | 0.3189 ± 0.000404
AATCGATC | 0.26 ± 0.0524
AATCTCCA | 0.389 ± 0.05
ATATCAAC | 0.287 ± 0.0867
AAAATCCG | 0.446 ± 0.00893
ATATCACG | 0.347 ± 0.0113
ATTATTCC | 0.252 ± 0.0429
CAATCTAG | 0.3742 ± 0.000815
ATCTATAG | 0.288 ± 0.0139
